Screening data as filed in PubChem BioAssay.
Sm TGR inh: blocks Schistosoma mansoni thioredoxin glutathione reductase | AID 485364 | Potency, µM (doses to about 114 µM), hits mostly inhibitors | Q962Y6 | purified TGR, DTNB reduction, TNB absorbance 405 nm | 360,000 tested, 3% active; note: nearly all actives have a fitted effect of over 60% in size
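First, TGR (20 nM dispensed) and NADPH were mixed with compound. Second, a 15 min room-temperature incubation followed. Third, further NADPH and then DTNB were added to start the reaction. Finally, TNB absorbance was monitored kinetically.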
SARS PLpro yeast: inhibitors of SARS-CoV papain-like protease in yeast; S. cerevisiae expressing SARS-CoV PLpro, growth rescue; Potency, µM (highest dose often 32.9 µM), most hits filed as activators; 330,000 tested, 0.19% active; calls by dose curve; note: nearly all actives have a fitted effect of over 55% in size
HCMV antiviral: blocks human cytomegalovirus replication | HFF cells, HCMV-luciferase reporter, 72 h; hits give low values | activity change, negative = inhibition, % at 57.5 µM | 410,000 tested, 4.5% active | AID 1259415; in the data active = activity change below about -60%; inconclusive = no clear call, values can overlap the other calls; inactive = above about -39%
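Inhibition of viral replication was scored as loss of reporter luminescence in HFFs infected with HCMV-luciferase (MOI 1 PFU/cell) for 72 h; compounds tested at 2 doses, normalized to buffer and Salinomycin controls.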
Pf growth 48h: inhibits P. falciparum growth in the first generation, 48 h; P. falciparum luciferase growth in erythrocytes, 48 h; Potency, µM (highest dose often 28.7 µM), usual class: inhibitors; 310,000 tested, 5.9% active
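In quantitative HTS format, infected erythrocytes bearing luciferase-reporter parasites were treated for a single generation at 37 C. Luminescence after adding detection reagent served as the growth measure.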
HCV inh: HCV inhibition; Huh7.5.1 HCVcc-Cre infection, luciferase reporter, 44 h; Potency, µM (series often up to 41.8 µM), most hits filed as inhibitors; 340,000 tested, 3.4% active
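Whole-lifecycle infectious HCVcc-Cre system; cells 1,000/well, compound then virus (~0.5 moi) added 4 h after plating, 44 h culture. Luciferase read 15 sec following 15 min substrate incubation, room temp.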
Pf growth 96h: P. falciparum growth inhibition at 96 hours | P. falciparum luciferase reporter growth, 96 h | AID 504834 | 320,000 tested, 6.9% active | Potency, µM (doses to about 28.7 µM), actives largely listed as inhibitors
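96 h incubation, 37 C, 5% CO2, of luciferase-reporter P. falciparum-infected RBCs (2% hematocrit, 0.05% parasitemia final) with test compounds; endpoint luminescence.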
Of the large screens only hits and unclear results are named; the others gave an inactive call; ! = a repeat was not active. This is a sample that favours compounds with a hit; in the whole collection about 15% have one here. Unless noted, calls come from the whole dose curve; as a rule, active = well fitted curve in the direction sought with a large enough effect; inconclusive = small, poorly fitted or top-dose-only effect, or another doubt; inactive = no such curve, though single readings can be large; an effect the other way counts as inactive or inconclusive.

N#C/C(=C\c1cccc(F)c1)c1nc(-c2cc3ccccc3oc2=O)cs1	none (no result: SARS PLpro yeast, Pf growth 48h, HCV inh, Pf growth 96h)
Cc1cc(Cl)c(OCCCCN2CCOCC2)c(Br)c1	Pf growth 96h inconclusive
COC(=O)CSc1nc(C)cc(N2CCOCC2)n1	none
Cc1[nH]c2ccccc2c1C(=O)CN1CC=C(c2ccccc2)CC1	Pf growth 48h 11.7µM, Pf growth 96h inconclusive
COc1ccc(-c2ccc(-c3noc(C(C)C)n3)c(OC)n2)cc1	HCV inh 1.6µM
COc1ccc(CC(=O)NCc2ccc(F)cc2)cc1S(=O)(=O)N1CCOCC1	Pf growth 48h inconclusive, Pf growth 96h inconclusive
COc1ccc(N(CC(=O)N2CCN(c3ccc(Cl)cc3)CC2)S(=O)(=O)c2c(C)noc2C)cc1	Pf growth 48h inconclusive, HCV inh 11µM, Pf growth 96h inconclusive
S=C(NCC1CCCO1)Nc1cccc2ccccc12 (stereo unspecified)	Pf growth 96h 1µM
CCOC(=O)c1cc(C#N)c(N2CCOCC2)nc1-c1ccccc1	none
CCn1cc(C(=O)NCCCN2CCCC(C)C2)c(=O)c2cc(S(=O)(=O)N3CCc4ccccc4C3)ccc21 (stereo unspecified)	HCMV antiviral -74, Pf growth 48h inconclusive, HCV inh 11µM, Pf growth 96h inconclusive
Cc1ccc(C(=O)N/C(=C\c2ccc(-c3ccc(Br)cc3)o2)C(=O)NCCCN(C)C)cc1	HCMV antiviral -101, Pf growth 48h inconclusive, HCV inh 2µM, Pf growth 96h inconclusive
CC(C)(C)NC(=O)[C@@H]1CC[C@@H]2[C@@H]3CC[C@@H]4NC(=O)C=C[C@@]4(C)[C@H]3CC[C@]21C	none (no result: Sm TGR inh, SARS PLpro yeast, HCMV antiviral, HCV inh)
CCCCC(=O)Nc1ccc(OCc2cc(=O)n3ccc(C)cc3n2)cc1	none (no result: SARS PLpro yeast, Pf growth 48h, HCV inh, Pf growth 96h)
CC(/C=C/c1ccccc1)=N\NC(=S)NC(C)C	HCV inh inconclusive, Pf growth 96h 4.65µM
CCOC(=O)C1=C(C)N=C2SC(CC)C(=O)N2C1c1cccc(F)c1 (stereo unspecified)	Pf growth 96h 10.4µM
O=C(Nc1ccc(-c2csc(Nc3ccccc3)n2)cc1)c1cc([N+](=O)[O-])cc(C(F)(F)F)c1	HCMV antiviral -74, Pf growth 48h 0.59µM, HCV inh inconclusive, Pf growth 96h 0.47µM
Cc1c(C)c2cc3c(C)coc3cc2oc1=O	Sm TGR inh inconclusive, Pf growth 96h 5.2µM
CNc1ccc([N+](=O)[O-])cc1-c1nc2ccccc2[nH]c1=O	none
O=C(CCCN1C(=O)C(c2ccccc2)Oc2cccnc21)Nc1ccc(Br)cc1F (stereo unspecified)	HCMV antiviral -104.9 (no result: SARS PLpro yeast, Pf growth 48h, HCV inh, Pf growth 96h)
Cc1nc2scc(C)n2c(=O)c1S(=O)(=O)Nc1ccc(N2CCN(S(C)(=O)=O)CC2)cc1	HCMV antiviral -83.4!, HCV inh inconclusive
CCOC(=O)SC1=N/C(=C\c2ccc(N(C)C)cc2)C(=O)S1	none
Cc1ccc(/C=C/C(=O)N2CC(=O)Nc3ccccc32)o1	Sm TGR inh 8.9µM
CC(C)(C)NC(=O)c1cc(Cl)ccc1[N+](=O)[O-]	Pf growth 96h inconclusive
Cc1cc2[nH]c3c4ccccc4nc(C)c3c2cc1C	HCMV antiviral -101, HCV inh 13µM (no result: Sm TGR inh, SARS PLpro yeast, Pf growth 48h, Pf growth 96h)
Cc1ccc(C(=O)N/C(=C\c2ccc(-c3ccccc3[N+](=O)[O-])o2)C(=O)NCCCN2CCOCC2)cc1	Sm TGR inh 35µM, Pf growth 48h 1.9µM, HCV inh 25µM, Pf growth 96h 2.9µM
Cc1ccc(NC(=O)CN2CCC(Cc3ccccc3)CC2)cc1S(=O)(=O)N(C)C	Pf growth 48h inconclusive, HCV inh 11µM, Pf growth 96h inconclusive
COc1ccc(NC(=O)CN(C)C(=O)C(C)N2C(=O)c3ccccc3C2=O)cc1 (stereo unspecified)	none
CSc1ccc(C(=O)C2CCCN(C(=O)Cn3cnnn3)C2)cc1 (stereo unspecified)	Pf growth 96h inconclusive
COc1ccccc1N1CCN(Cc2ccc(Br)s2)CC1	HCMV antiviral -81
O=C(C1CCCN(C2CC(=O)N(c3ccc(Cl)cc3)C2=O)C1)N1CCCC1 (stereo unspecified)	Sm TGR inh 39.8µM, Pf growth 96h inconclusive
COc1ccc(C=O)cc1COc1ccc([N+](=O)[O-])c(C)c1	none
COC(=O)c1ccc(-n2nnc(-c3nsc(NC(=O)c4ccc(Cl)cc4)n3)c2C)cc1	none (no result: SARS PLpro yeast, Pf growth 48h, HCV inh, Pf growth 96h)
Cc1ccc(S(=O)(=O)N(C)c2ccc(C(=O)NCC(c3ccccc3)N3CCCC3)cc2)cc1 (stereo unspecified)	none (no result: Sm TGR inh, SARS PLpro yeast, Pf growth 48h, HCV inh, Pf growth 96h)
